HttQ103 aggreg: reduces HttQ103-GFP aggregates in PC12 cells; PC12 HttQ103-GFP aggregates, Acumen cytometry, 40 h; Potency, µM (doses to about 46.1 µM), most hits filed as inhibitors; 1.1% of 220,000 active; active means well fitted curve in the direction sought with a large enough effect; inconclusive means small, poorly fitted or top-dose-only effect, or another doubt; inactive means no such curve, though single readings can be large; an effect the other way counts as inactive or inconclusive; further: nearly all actives have a fitted effect of over 60% in size
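Multiplexed with ATP-based cell death, this channel scores GFP aggregates in PC12 cells expressing inducible HTTex1-Q103-GFP. Induction used 100 nM tebufenozide; compounds were tested in concentration series.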
Lamin A splicing: modulators of lamin A splicing; HeLa LMNA splicing GFP/RFP minigene ratio, 48 h; Potency, µM (titrated, usually from 46.1 µM), actives largely listed as inhibitors; 0.01% of 200,000 active; active means well fitted inhibition curve with a large enough effect in the signal ratio, with a control signal flat, not every such curve was filed as active; inconclusive means small, poorly fitted or top-dose-only effect, or effect the other way, or a change in a side signal; the % refers to the signal ratio
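S3 HeLa stable clones carrying a lamin A-EGFP splicing minigene plus DsRed2 were seeded at 600 cells/well in Opti-MEM with 2% FBS, pin-dosed and incubated 48 h at 37°C. Acumen cytometry (488 nm) gave the GFP/RFP total-intensity ratio.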
ALDH1A1 inh: inhibitors of human aldehyde dehydrogenase 1A1; AID 1030; Potency, µM (doses to about 75.3 µM), usual class: inhibitors; P00352; Purified ALDH1A1, NADH fluorescence, propionaldehyde substrate; 7.3% of 220,000 active
JMJD2E inh: JMJD2E (human) inhibition; Potency, µM (doses to about 57.1 µM), most hits filed as inhibitors; B2RXH2; JMJD2E catalytic domain, FDH-coupled NADH fluorescence (FDH is formaldehyde dehydrogenase); 1.6% of 230,000 active; further: nearly all actives have a fitted effect of over 50% in size
Target sequence (B2RXH2 1-337 limits assumed): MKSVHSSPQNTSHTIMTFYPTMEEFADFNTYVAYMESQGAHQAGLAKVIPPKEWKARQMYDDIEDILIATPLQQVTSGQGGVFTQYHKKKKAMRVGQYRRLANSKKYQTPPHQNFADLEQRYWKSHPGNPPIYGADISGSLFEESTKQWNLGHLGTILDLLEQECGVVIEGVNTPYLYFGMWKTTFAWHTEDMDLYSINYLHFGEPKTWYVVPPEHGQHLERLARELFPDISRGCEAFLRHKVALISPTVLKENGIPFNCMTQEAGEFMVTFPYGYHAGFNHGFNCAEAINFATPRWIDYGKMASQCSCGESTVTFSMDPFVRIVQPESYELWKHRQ
HTT ATP protect: Huntington cell model cytoprotection by ATP luminescence; PC12 HTT-Q103 induced, cytoprotection, ATP luminescence, 40 h; Potency, µM (series often up to 56.4 µM), hits mostly activators; 0.14% of 230,000 active; AID 1471; active means well fitted curve in the direction sought with a large enough effect; inconclusive means small, poorly fitted or top-dose-only effect, or another doubt; inactive means no such curve, though single readings can be large; an effect the other way counts as inactive or inconclusive; further: nearly all actives have a fitted effect of over 45% in size
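Rat PC12, Q103 Htt exon1-GFP fusion, ecdysone promoter; tebufenozide inducer 100 nM final; compound titration; qHTS, 1500 cells/well; ATPlite luminescent read.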
HPGD block: HPGD (human) dehydrogenase inhibition; P15428; purified HPGD, NADH fluorescence kinetic, PGE2 substrate; Potency, µM, usual class: inhibitors; 4.3% of 150,000 active; AID 894
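20 nM HPGD preincubated 15 min at room temperature with compound in 50 mM Tris-HCl pH 8, 0.01% Tween 20. Started with 1 mM NAD+ and 30 uM prostaglandin E2; NADH fluorescence (360/450 nm) read 5 times over 30-s intervals, last minus first.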
Large screens that a line does not name were inactive. Only some compounds are listed: those with a hit (about 9.2% of all), similar ones and a draw of the others. Unless noted, the call rests on the fitted dose curve; in most records, active means well fitted inhibition curve with a large enough effect (not every such curve was filed as active); inconclusive means small, poorly fitted or top-dose-only effect, or another doubt; inactive means no such curve, though single readings can be large or run the other way.

COCCCNS(=O)(=O)c1ccc(OC)c(Cl)c1Cl	ALDH1A1 inh 10µM
CCOc1ccc(NC(=O)COC(=O)c2c(OC)cccc2OC)cc1	ALDH1A1 inh 28µM (no result: HTT ATP protect)
Cc1ccc(C(=O)CSc2n[nH]c(-c3ccco3)n2)cc1C	ALDH1A1 inh inconclusive, HPGD block 5µM
Cc1ccc(C)c(Nc2ncnc3nc[nH]c23)c1	none
Nc1nnc(SCC(=O)c2ccc3ccccc3c2)s1	ALDH1A1 inh 8.9µM, HPGD block 22µM
CCOc1ccc(NC(=O)CN2CCN(S(=O)(=O)c3ccc(Cl)cc3)CC2)cc1	none
Nc1nc(SCC(=O)Nc2cc(C(F)(F)F)ccc2N2CCOCC2)n[nH]1	ALDH1A1 inh 22.4µM (no result: HPGD block)
O=C(CCCCCn1c(=O)[nH]c2ccccc2c1=O)N1CCN(Cc2ccc3c(c2)OCO3)CC1	HttQ103 aggreg 12.6µM, ALDH1A1 inh inconclusive
COc1cccc(C2C=C(c3ccc(C)cc3)Nc3c(C(=O)Nc4ccc(F)cc4)cnn32)c1OC (stereo unspecified)	none (no result: HttQ103 aggreg, ALDH1A1 inh, JMJD2E inh, HTT ATP protect, HPGD block)
Cc1cc(Cl)ccc1OCC(=O)N1CCCCC1	Lamin A splicing inconclusive, HPGD block 28µM
C=C(C)OC(C)=O	none (no result: HttQ103 aggreg, Lamin A splicing, JMJD2E inh)
CCSC1=C(C#N)C(c2ccc(OC)c(OC)c2)CC(=O)N1 (stereo unspecified)	none
O=C(O)/C=C\C(=O)Nc1ccc(Oc2ccccc2)cc1	ALDH1A1 inh 11µM
S=c1[nH]nc(-c2ccncc2)n1/N=C/C=C/c1ccccc1	none (no result: Lamin A splicing, ALDH1A1 inh, HPGD block)
Cc1ccc(Cn2nnc3c(=O)[nH]c(C4CCN(C(=O)Cc5cccs5)CC4)nc32)cc1	HPGD block inconclusive
COc1cc(/C=N/NC(=O)c2cc3ccccc3cc2O)ccc1OCCN1CCCCC1	HttQ103 aggreg 20µM, Lamin A splicing inconclusive, HPGD block inconclusive (no result: HTT ATP protect)
Cc1nc(C(N)=O)nc2ccccc12	none (no result: Lamin A splicing, HPGD block)
Cc1ccc(C(=O)N2CCCC(c3nc4c(nnn4Cc4ccccc4)c(=O)[nH]3)C2)cc1 (stereo unspecified)	HttQ103 aggreg inconclusive, ALDH1A1 inh inconclusive, HPGD block 3.5µM
CC1CCN(C(=O)c2ccc(N(C)S(C)(=O)=O)cc2)CC1	HPGD block 14.1µM
CC1(C)CC(=O)C(C=NCCN2CCN(C(=O)C34CC5CC(CC(C5)C3)C4)CC2)=C(O)C1	ALDH1A1 inh 7.9µM
CCn1c(C(=O)NCc2ccccn2)cc2sccc21	HPGD block 17.8µM
NC(=O)CSc1n[nH]c(-c2ccco2)n1	none (no result: Lamin A splicing, ALDH1A1 inh, HPGD block)
O=c1c2c3nc4ccccc4nc3n(/N=C/c3ccco3)c2ncn1CCC1=CCCCC1	HttQ103 aggreg inconclusive, ALDH1A1 inh 25.1µM, JMJD2E inh inconclusive
COc1ccc(CCNC(=O)Cn2cc(C(=O)c3ccccc3)c(=O)c3ccc(C)nc32)cc1OC	none (no result: HttQ103 aggreg, ALDH1A1 inh, JMJD2E inh, HTT ATP protect, HPGD block)
CCN1CCN(CCn2c(=S)[nH]c3ccccc3c2=O)CC1	none
Cc1ccc(C2(CC(=O)N3CCCC3)CCOC(C(C)C)C2)cc1 (stereo unspecified)	ALDH1A1 inh inconclusive
CC(C)(C)c1ccc(S(=O)(=O)NNC(=O)C2CCN(Cc3cccc(F)c3)CC2)cc1	ALDH1A1 inh 2.2µM (no result: Lamin A splicing, HPGD block)
CC(C)CC(=O)NC(=S)Nc1ccccc1F	HPGD block 20µM
COc1ccc2c(CC(=O)NCc3ccc4c(c3)OCO4)coc2c1	ALDH1A1 inh 8.9µM
O=[N+]([O-])c1ccccc1Oc1ncccc1[N+](=O)[O-]	ALDH1A1 inh inconclusive (no result: HPGD block)
COCCn1c(=O)c(-c2ccc(F)cc2)nc2cnc(Oc3ccc(OC)cc3)nc21	ALDH1A1 inh inconclusive (no result: HttQ103 aggreg, Lamin A splicing, JMJD2E inh)
CC(NC(=O)C1CCN(S(=O)(=O)c2cnc[nH]2)CC1)c1ccccc1 (stereo unspecified)	none (no result: HTT ATP protect)
CCC(Sc1nncn1C)C(=O)Nc1ccccc1OC (stereo unspecified)	HTT ATP protect 14.1µM
